We go through 29 compounds from PubChem BioAssay (EPA / NIEHS).

Results filed as inconclusive are left out. The source made the active and inactive calls. The calls were made as follows, unless noted: active = hit-call score of the fitted dose curve at least 0.9, where 1 is the maximum; inactive = score below 0.9.

Sequence of Retinoic acid receptor alpha (Homo sapiens) (P10276 whole entry, looked up): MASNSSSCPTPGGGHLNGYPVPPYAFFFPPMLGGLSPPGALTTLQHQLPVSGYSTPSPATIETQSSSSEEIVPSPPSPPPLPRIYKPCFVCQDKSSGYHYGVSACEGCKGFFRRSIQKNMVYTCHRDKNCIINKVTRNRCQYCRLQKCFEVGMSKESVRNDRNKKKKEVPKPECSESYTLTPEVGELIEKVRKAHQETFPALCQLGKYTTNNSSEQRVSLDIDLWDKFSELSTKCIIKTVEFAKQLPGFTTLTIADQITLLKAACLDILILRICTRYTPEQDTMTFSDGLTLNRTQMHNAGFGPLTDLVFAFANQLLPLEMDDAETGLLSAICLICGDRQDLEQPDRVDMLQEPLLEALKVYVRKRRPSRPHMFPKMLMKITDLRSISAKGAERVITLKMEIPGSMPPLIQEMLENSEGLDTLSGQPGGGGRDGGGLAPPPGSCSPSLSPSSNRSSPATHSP

In one assay the target is human Peroxisome Proliferator-activated Receptor delta (PPARd), PPARD (gene 5467) (UniProt Q03181). The experiment in a line: ATG_PPARd_TRANS: Attagene TRANS-FACTORIAL HepG2 Assay for human Peroxisome Proliferator-activated Receptor delta (PPARd) (AID 2283002; active = hit-call score of the fitted dose curve at least 0.9, where 1 is the maximum).
Sequence of human Peroxisome Proliferator-activated Receptor delta (PPARd), PPARD (gene 5467) (Q03181 whole entry, looked up): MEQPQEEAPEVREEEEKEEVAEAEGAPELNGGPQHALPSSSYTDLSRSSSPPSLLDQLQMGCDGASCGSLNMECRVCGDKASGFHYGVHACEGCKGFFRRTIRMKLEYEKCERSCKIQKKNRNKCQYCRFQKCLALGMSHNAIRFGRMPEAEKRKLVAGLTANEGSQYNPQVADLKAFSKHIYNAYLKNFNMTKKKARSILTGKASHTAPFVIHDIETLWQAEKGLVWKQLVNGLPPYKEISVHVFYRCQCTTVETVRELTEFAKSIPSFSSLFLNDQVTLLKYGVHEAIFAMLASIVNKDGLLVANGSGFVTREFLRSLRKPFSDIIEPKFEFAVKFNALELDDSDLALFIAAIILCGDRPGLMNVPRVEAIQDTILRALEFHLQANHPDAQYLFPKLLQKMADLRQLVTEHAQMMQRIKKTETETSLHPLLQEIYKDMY
Conditions: not given
In outline:
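HepG2 cells transiently transfected with GAL4-UAS multiplexed reporter units driven by exogenous chimeric NR-GAL4 proteins; 24 h compound exposure. Reporter mRNA measured by RT-PCR, 6-FAM primer extension, HpaI digestion and capillary electrophoresis; gain of signal fitted relative to DMSO.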
As for `COC(=O)c1ccccc1O`, the compound was called inactive.

Turning to `CCC(C)(C)C(=O)O[C@H]1C[C@@H](C)C=C2C=C[C@H](C)[C@H](CC[C@@H]3C[C@@H](O)CC(=O)O3)[C@H]21`, the outcome was inactive.

Regarding `CCCN(C1CCN(C(=O)C2CCNCC2)CC1)[C@@H]1CCc2ccc(OC)cc2C1`, the compound was called inactive.

For `COc1ccc(/C=C/S(=O)(=O)NC(=O)c2ccc(C)cc2Cl)cc1`, the outcome was inactive.

As to `O=C(O)c1cc(N=Nc2ccc(S(=O)(=O)Nc3ccccn3)cc2)ccc1O`, the call was inactive.

Take `Oc1ccc2c(c1)-c1ccccc1C2`: the call was inactive.

For orientation: AC50 means the midpoint of the concentration-response curve, whichever way the signal moves. `CCc1cc(SCc2sc(-c3ccc(C(F)(F)F)cc3)nc2CN2CCN(c3ccc(OC)cc3)CC2)ccc1OCC(=O)O`: the AC50 is 0.00449 µM (active).

Take `O=c1[nH]c2ccc(S(=O)CCN3CCC(Cc4ccc(F)cc4)CC3)cc2o1` (centres undefined): the compound was called inactive.

With `Fc1ccccc1[C@@H](F)COC1CCC(Nc2ncnc3[nH]ncc23)CC1` (some centres undefined), the call was inactive.

Take `CCNc1ccccc1`: the compound was classed as inactive.

Consider `COc1cccc(-c2ccc(/C=C\CN3CCCCCC3)cc2Cl)c1`, for which the compound was called inactive.

Take `COc1ccc(-n2nc(C(F)F)cc2-c2ccc(S(C)=O)cc2)cc1` (centres undefined): the outcome was inactive.

Read-out in a further assay: Intercellular Adhesion Molecule 1 (ICAM1), ICAM1 (gene 3383)
The experiment in a line: BSK_3C_ICAM1: BioMAP Diversity Plus: 3C Assay for Intercellular Adhesion Molecule 1 (ICAM1) Biomarker Activity (AID 2283003). The settings on record: primary human endothelial cells (HUVEC); actives raise or lower the signal. A digest of the protocol: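 ICAM-1 levels measured by ELISA after HUVEC cultures in the 3C system had been dosed for 24 h. Gain or loss of signal relative to DMSO was fitted in both directions.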
Take `CCOC(=O)c1ccc(C2CCC(NC[C@H](O)COc3ccc(O)c(NS(C)(=O)=O)c3)CC2)cc1` (some centres undefined): the outcome was inactive.

`CCOCCOCCOCCO`: the result was inactive.

Turning to `COC(=O)c1ccccc1O`, the outcome was inactive.

Regarding `CC(=O)OC[C@H]1O[C@@](COC(C)=O)(O[C@H]2O[C@H](COC(C)=O)[C@@H](OC(C)=O)[C@H](OC(C)=O)[C@H]2OC(C)=O)[C@@H](OC(C)=O)[C@@H]1OC(C)=O`, the outcome was inactive.

For `CCC(C)(C)C(=O)O[C@H]1C[C@@H](C)C=C2C=C[C@H](C)[C@H](CC[C@@H]3C[C@@H](O)CC(=O)O3)[C@H]21`, the result was inactive.

Take `CCCN(C1CCN(C(=O)C2CCNCC2)CC1)[C@@H]1CCc2ccc(OC)cc2C1`: the result was inactive.

For the compound `COc1ccc(/C=C/S(=O)(=O)NC(=O)c2ccc(C)cc2Cl)cc1`, the outcome was inactive.

`O=C(O)c1cc(N=Nc2ccc(S(=O)(=O)Nc3ccccn3)cc2)ccc1O`: the outcome was inactive.

`CC(C)=CCC/C(C)=C\CO`: the outcome was inactive.

For the compound `C=CCCCCCCCCC(=O)O`, the result was inactive.

For the compound `O=C(O)CC(O)C(=O)O` (centres undefined), the outcome was inactive.

Regarding `CC(=O)c1ccc2c(c1)[C@H](NC(=O)c1ccc(F)cc1)[C@@H](O)C(C)(C)O2`, the outcome was inactive.

As to `Oc1ccc2c(c1)-c1ccccc1C2`, the outcome was inactive.

With `CC(C)=CCC/C(C)=C/CO`, the result was inactive.

In the case of `CCc1cc(SCc2sc(-c3ccc(C(F)(F)F)cc3)nc2CN2CCN(c3ccc(OC)cc3)CC2)ccc1OCC(=O)O`, the AC50 was 29.9 µM (active).

As for `CCN(C(=O)c1cc(C)cc(OC[C@H](C)Nc2ccncc2)c1)C(C)C`, the outcome was inactive.

Consider `On1ccccc1=S`, for which the AC50 is 24 µM (active).

Consider `CCOCCO`, for which the result was inactive.

Consider `O=c1[nH]c2ccc(S(=O)CCN3CCC(Cc4ccc(F)cc4)CC3)cc2o1` (centres undefined), for which the result was inactive.

As to `Fc1ccccc1[C@@H](F)COC1CCC(Nc2ncnc3[nH]ncc23)CC1` (some centres undefined), the result was inactive.

As to `COC(=O)CC(=O)OC`, the outcome was inactive.

For the compound `CCNc1ccccc1`, the outcome was inactive.

For the compound `CC[C@H](C)C(=O)O[C@H]1C[C@@H](C)C=C2C=C[C@H](C)[C@H](CC[C@@H]3C[C@@H](O)CC(=O)O3)[C@H]21`, the concentration at half-maximal activity (AC50) is 36.8 µM (active).

Regarding `COc1cccc(-c2ccc(/C=C\CN3CCCCCC3)cc2Cl)c1`, the half-maximal activity concentration (AC50) was 33.5 µM (active).

As for `COc1ccc(-n2nc(C(F)F)cc2-c2ccc(S(C)=O)cc2)cc1` (centres undefined), the outcome was inactive.

With `COCCOc1cc2cc(C(=O)NC3CCN(C(C)C)CC3)n(CC(=O)Nc3ccc(Cl)cn3)c2cn1`, the outcome was inactive.

Turning to `CCOC(=O)CC(CC(=O)OCC)(OC(C)=O)C(=O)OCC`, the result was inactive.

As for `CC(=O)OCCC(C)C`, the result was inactive.

The target of a further assay is human Retinoic Acid Receptor beta (RARb), RARB (gene 5915) (UniProt P10826). The experiment in a line: ATG_RARb_TRANS: Attagene TRANS-FACTORIAL HepG2 Assay for human Retinoic Acid Receptor beta (AID 2283004; active = hit-call score of the fitted dose curve at least 0.9, where 1 is the maximum).
Sequence of human Retinoic Acid Receptor beta (RARb), RARB (gene 5915) (P10826 whole entry, looked up): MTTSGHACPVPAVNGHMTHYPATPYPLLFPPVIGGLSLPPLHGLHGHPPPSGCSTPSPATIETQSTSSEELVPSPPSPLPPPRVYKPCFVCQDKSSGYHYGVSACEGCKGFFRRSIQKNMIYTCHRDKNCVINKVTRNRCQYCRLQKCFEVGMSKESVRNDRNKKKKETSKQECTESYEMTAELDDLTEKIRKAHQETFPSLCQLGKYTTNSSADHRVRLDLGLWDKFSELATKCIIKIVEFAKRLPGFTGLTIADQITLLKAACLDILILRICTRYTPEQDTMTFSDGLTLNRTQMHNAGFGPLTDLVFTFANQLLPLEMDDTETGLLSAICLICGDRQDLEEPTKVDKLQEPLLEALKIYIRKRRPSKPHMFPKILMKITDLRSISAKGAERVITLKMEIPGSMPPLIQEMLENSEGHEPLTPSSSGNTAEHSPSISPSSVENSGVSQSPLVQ
Conditions: not given
A digest of the protocol:
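HepG2, transient MRTU transfection, NR–Gal4 chimera, 24 h treatment; RT-PCR plus CE fluorescence detection of reporter mRNA; gain of signal vs DMSO.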
With `CCOC(=O)c1ccc(C2CCC(NC[C@H](O)COc3ccc(O)c(NS(C)(=O)=O)c3)CC2)cc1` (some centres undefined), the AC50 is 52.3 µM (active).

In the case of `COC(=O)c1ccccc1O`, the result was inactive.

For the compound `C=CCCCCCCCCC(=O)O`, the result was inactive.

As to `O=C(O)CC(O)C(=O)O` (centres undefined), the result was inactive.

With `CC(=O)c1ccc2c(c1)[C@H](NC(=O)c1ccc(F)cc1)[C@@H](O)C(C)(C)O2`, the outcome was inactive.

In the case of `CC(C)=CCC/C(C)=C/CO`, the compound was classed as inactive.

In the case of `CCN(C(=O)c1cc(C)cc(OC[C@H](C)Nc2ccncc2)c1)C(C)C`, the compound was classed as inactive.

Take `CCOCCO`: the compound was called inactive.

For the compound `CCNc1ccccc1`, the compound was called inactive.

A further assay has as its target Retinoic acid receptor alpha (Homo sapiens) (UniProt P10276). The assay can be described thus: ATG_RARa_TRANS: Attagene TRANS-FACTORIAL HepG2 Assay for human Retinoic Acid Receptor alpha (RARa) (AID 2283005; active = hit-call score of the fitted dose curve at least 0.9, where 1 is the maximum).
Conditions: not given
In outline: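 HepG2 transiently transfected with multiplex GAL4-UAS reporter units including a human RARa–GAL4 chimera; 24 h compound exposure. Reporter mRNA quantified by RT-PCR, 6-FAM labeling and capillary electrophoresis; gain of signal versus DMSO.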
`CCOC(=O)c1ccc(C2CCC(NC[C@H](O)COc3ccc(O)c(NS(C)(=O)=O)c3)CC2)cc1` (some centres undefined): the compound was called inactive.

As for `COC(=O)c1ccccc1O`, the compound was classed as inactive.

For `C=CCCCCCCCCC(=O)O`, the outcome was inactive.

For `CCN(C(=O)c1cc(C)cc(OC[C@H](C)Nc2ccncc2)c1)C(C)C`, the result was inactive.

For the compound `CCNc1ccccc1`, the outcome was inactive.

For the compound `CCOC(=O)CC(CC(=O)OCC)(OC(C)=O)C(=O)OCC`, the compound was classed as inactive.

Read-out in another assay: not listed separately
The assay can be described thus: BSK_3C_Proliferation: Cell Proliferation Assessment in the BioMAP Diversity Plus: 3C Assay (AID 2283006).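 As to AC50: potency may reflect either rise or fall in cell number versus DMSO.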 The settings on record: primary human endothelial cells (HUVEC). A digest of the protocol: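 Read-out is total protein by SRB absorbance at 560 nm, taken as a proxy for relative cell number. Primary human umbilical vein endothelium cultured below confluence was dosed for 48 h, TCA-fixed and SRB-stained; curves were fitted bidirectionally versus DMSO.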
Consider `CCOC(=O)c1ccc(C2CCC(NC[C@H](O)COc3ccc(O)c(NS(C)(=O)=O)c3)CC2)cc1` (some centres undefined), for which the AC50 is 28.1 µM (active).

For the compound `CCOCCOCCOCCO`, the outcome was inactive.

Take `COC(=O)c1ccccc1O`: the result was inactive.

As to `CC(=O)OC[C@H]1O[C@@](COC(C)=O)(O[C@H]2O[C@H](COC(C)=O)[C@@H](OC(C)=O)[C@H](OC(C)=O)[C@H]2OC(C)=O)[C@@H](OC(C)=O)[C@@H]1OC(C)=O`, the result was inactive.

On to `CCC(C)(C)C(=O)O[C@H]1C[C@@H](C)C=C2C=C[C@H](C)[C@H](CC[C@@H]3C[C@@H](O)CC(=O)O3)[C@H]21`, for which the AC50 is 4.32 µM (active).

Take `CCCN(C1CCN(C(=O)C2CCNCC2)CC1)[C@@H]1CCc2ccc(OC)cc2C1`: the result was inactive.

On to `COc1ccc(/C=C/S(=O)(=O)NC(=O)c2ccc(C)cc2Cl)cc1`, for which the AC50 was 7.08 µM (active).

`O=C(O)c1cc(N=Nc2ccc(S(=O)(=O)Nc3ccccn3)cc2)ccc1O`: the outcome was inactive.

Consider `CC(C)=CCC/C(C)=C\CO`, for which the result was inactive.

For the compound `C=CCCCCCCCCC(=O)O`, the outcome was inactive.

Regarding `O=C(O)CC(O)C(=O)O` (centres undefined), the result was inactive.

As for `CC(=O)c1ccc2c(c1)[C@H](NC(=O)c1ccc(F)cc1)[C@@H](O)C(C)(C)O2`, the outcome was inactive.

For `Oc1ccc2c(c1)-c1ccccc1C2`, the AC50 was 15.4 µM (active).

Take `CC(C)=CCC/C(C)=C/CO`: the result was inactive.

For `CCc1cc(SCc2sc(-c3ccc(C(F)(F)F)cc3)nc2CN2CCN(c3ccc(OC)cc3)CC2)ccc1OCC(=O)O`, the AC50 was 9.19 µM (active).

In the case of `CCN(C(=O)c1cc(C)cc(OC[C@H](C)Nc2ccncc2)c1)C(C)C`, the outcome was inactive.

Turning to `On1ccccc1=S`, the AC50 is 4.91 µM (active).

As for `CCOCCO`, the outcome was inactive.

As to `O=c1[nH]c2ccc(S(=O)CCN3CCC(Cc4ccc(F)cc4)CC3)cc2o1` (centres undefined), the result was inactive.

Turning to `Fc1ccccc1[C@@H](F)COC1CCC(Nc2ncnc3[nH]ncc23)CC1` (some centres undefined), the AC50 was 29.3 µM (active).

As for `COC(=O)CC(=O)OC`, the outcome was inactive.

For the compound `CCNc1ccccc1`, the outcome was inactive.

Consider `CC[C@H](C)C(=O)O[C@H]1C[C@@H](C)C=C2C=C[C@H](C)[C@H](CC[C@@H]3C[C@@H](O)CC(=O)O3)[C@H]21`, for which the AC50 was 13.6 µM (active).

In the case of `COc1cccc(-c2ccc(/C=C\CN3CCCCCC3)cc2Cl)c1`, the AC50 is 14.2 µM (active).

Consider `COc1ccc(-n2nc(C(F)F)cc2-c2ccc(S(C)=O)cc2)cc1` (centres undefined), for which the result was inactive.

On to `CCCCCCc1ccc(O)cc1O`, for which the AC50 was 30.2 µM (active).

Take `COCCOc1cc2cc(C(=O)NC3CCN(C(C)C)CC3)n(CC(=O)Nc3ccc(Cl)cn3)c2cn1`: the result was inactive.

On to `CCOC(=O)CC(CC(=O)OCC)(OC(C)=O)C(=O)OCC`, for which the outcome was inactive.

`CC(=O)OCCC(C)C`: the result was inactive.
